These results are taken from PubChem BioAssay (NCATS).

The test system of one assay is Hek293T. The experiment in a line: Primary qHTS to identify gynecologic anti-cancer compounds using libraries of approved drugs and bioactive compounds (AID 1345084). Further: nearly all actives have a fitted effect of over 55% in size. Further: potency means the concentration at half of the fitted maximal effect. The note with it: Gynecologic cancer cell panel viability, ATPlite luminescence, 48 h, control line for the selectivity index; series mostly up to 57.5 µM. The method in brief: (§1)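 Cytotoxicity screen measuring ATP content by luciferase luminescence. Each compound is applied at five concentrations for 48 h at 37 C with 5% CO2.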

Another assay relates to JEG-3. The description is as above. The note with it: Gynecologic cancer cell panel viability, ATPlite luminescence, 48 h; series mostly up to 57.5 µM. Put shortly: as §1
For orientation: ATP-based viability assays read luminescence as a measure of living cells.

A further assay concerns OV90. The description is as above. The note with it: Gynecologic cancer cell panel viability, ATPlite luminescence, 48 h; series mostly up to 57.5 µM. Put shortly: as §1
The subject of the next assay is PA-1. Described as above. The settings on record: Gynecologic cancer cell panel viability, ATPlite luminescence, 48 h; series mostly up to 57.5 µM. Put shortly: as §1
The test system of the next assay is Tov-21-G. Described as above. The note with it: Gynecologic cancer cell panel viability, ATPlite luminescence, 48 h; series mostly up to 57.5 µM. Put shortly: as §1
For another assay, the system named is Tov112D. Described as above. The note with it: Gynecologic cancer cell panel viability, ATPlite luminescence, 48 h; series mostly up to 57.5 µM. The method in brief:
as §1

Another assay concerns SKOV3. The assay is described as above. The settings on record: Gynecologic cancer cell panel viability, ATPlite luminescence, 48 h; series mostly up to 57.5 µM. The method in brief:
as §1

Assay [1] in a line: Drug repurposing screens with cells derived from glioblastoma tumor samples (AID 1345199). Further: potency means the concentration at half of the fitted maximal effect. On activity, negative = cell killing: on the % scale 0 is the no-effect control and ±100 the full control effect. On all read-outs here: nearly all actives have a fitted effect of over 40% in size. The settings on record: GBM patient neurospheres viability, ATP luminescence, 48 h; for Potency: tumour line A. The method in brief:
(§2)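 Primary testing used CD133+ neurospheres from four GBM patients, seven concentrations, 48 h exposure and ATP-based viability; confirmation added three slower-growing patient lines.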

For a further assay, the system named is astro. Described as above. The settings on record: viability, ATP luminescence, 48 h; series mostly up to 45.9 µM. The method in brief: as §2
Assay [2] has as its target Nuclear receptor subfamily 1 group I member 2 (Rattus norvegicus) (UniProt Q9R1A7). In words: qHTS assay for small molecule activators of the rat pregnane X receptor (rPXR) signaling pathway (AID 651751; call rule not given here; further: 0% is about no effect). The note with it: rPXR reporter cells, luciferase (One-Glo), 24 h. A general note: Quantitative high-throughput screening tests each substance at several concentrations.

Assay [3] is described as follows: qHTS assay for small molecule activators of the human pregnane X receptor (PXR) signaling pathway (AID 720659; call rule not given here; further: 0% is about no effect). The note with it: DPX-2 HepG2 CYP3A4-luciferase, 24 h; series mostly up to 92.3 µM.
The mark [4] stands for this setting: at 45.9 µM (top of the series), tumour line B.
Where [5] appears, read: at 45.9 µM (top of the series), tumour line D.
Setting [6] is: at 46.1 µM (top of the series), tumour line C.

Values without a mark were called inactive. Inconclusive results are not listed. Activity calls are given as the source filed them. Unless noted, the call rests on the fitted dose curve; in most records, active means well fitted curve in the direction sought with a large enough effect; inconclusive means small, poorly fitted or top-dose-only effect, or another doubt; inactive means no such curve, though single readings can be large; an effect the other way counts as inactive or inconclusive.

Chain of Nuclear receptor subfamily 1 group I member 2 (Rattus norvegicus) (Q9R1A7 whole entry, looked up): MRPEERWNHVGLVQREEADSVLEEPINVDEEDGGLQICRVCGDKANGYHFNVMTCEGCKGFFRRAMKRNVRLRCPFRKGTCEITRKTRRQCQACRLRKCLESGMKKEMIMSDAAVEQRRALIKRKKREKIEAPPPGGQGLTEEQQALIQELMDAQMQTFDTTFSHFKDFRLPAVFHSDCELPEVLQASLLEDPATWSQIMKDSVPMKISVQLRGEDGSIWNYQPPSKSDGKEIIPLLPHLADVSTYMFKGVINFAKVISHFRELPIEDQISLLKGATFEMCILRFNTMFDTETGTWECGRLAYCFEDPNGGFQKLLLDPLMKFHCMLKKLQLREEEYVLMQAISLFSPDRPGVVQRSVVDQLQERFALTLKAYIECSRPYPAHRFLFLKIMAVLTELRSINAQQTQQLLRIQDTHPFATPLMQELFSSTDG

Take `CCC1NC(=O)C2C(Cl)C(Cl)CN2C(=O)C(C(C)O)NC(=O)CC(c2ccccc2)NC(=O)C(CO)NC1=O` (configuration not stated): the Potency entry in the assay on Hek293T, with JEG-3, in the assay on OV90, in the assay with PA-1, in the assay on Tov-21-G and with Tov112D was “inactive” in each case.
As to `COC1CC(O[C@H]2CC[C@]3(C=O)C4CC[C@]5(C)[C@@H](C6=CC(=O)OC6)CC[C@]5(O)[C@@H]4CC[C@]3(O)C2)OC(C)C1O[C@@H]1O[C@H](CO)[C@@H](O)[C@H](O)[C@H]1O` (some centres not stated), the Potency with Hek293T is 501 nM (active); with PA-1, 316 nM (active); in the assay on SKOV3, 447 nM (active); with Tov-21-G, 141 nM (active); in the assay on Tov112D, 100 nM (active).
Regarding `CC(N)Cc1c[nH]c2ccccc12` (configuration not stated), the Potency result in the assay on Hek293T, in the assay with JEG-3, in the assay with OV90, in the assay with PA-1, in the assay on Tov-21-G and in the assay with Tov112D was “inactive” throughout.
For the compound `CC[C@H]1CN2CC[C@H]1C[C@@H]2[C@@H](O)c1ccnc2ccc(OC)cc12`, the Potency entry with Hek293T, in the assay on JEG-3, with OV90, in the assay with SKOV3, with Tov-21-G and in the assay with Tov112D was “inactive” in each case.
As for `CCN1CC2(COC)C3[C@@H](OC)C4C1C3(C1C[C@]3(O)[C@H](OC(=O)c5ccccc5)C1[C@]4(OC(C)=O)[C@@H](O)[C@@H]3OC)[C@H](OC)C[C@H]2O` (some centres not stated), the Potency result with Hek293T, with JEG-3, in the assay with OV90, in the assay on SKOV3, in the assay on Tov-21-G and in the assay with Tov112D was “inactive” in each case.
As to `O=C1C[C@@H]2OCC=C3CN4CC[C@]56c7ccccc7N1[C@H]5[C@H]2[C@H]3C[C@H]46`, the Potency entry with Hek293T, in the assay with JEG-3, in the assay on OV90, with PA-1, with SKOV3 and with Tov-21-G was “inactive” each time. Moreover, the Potency result with Tov112D and in the assay with astro was “inactive” each time. The activity, negative = cell killing in assay [1] (setting [4]) is -6.57%; in [1] (setting [5]), -6.6%; in assay [1] (setting [6]), 6.33%. Also, the Potency in [1] is 12.6 µM (active). The max response in [2] was 0.534%.
`CC12CCC3C(CCC4(O)CC(O)CCC34C=O)C1(O)CCC2C1=CC(=O)OC1` (configuration not stated): the Potency in the assay with Hek293T is 1260 nM (active); in the assay on OV90 it was 7.08 µM (active); in the assay with PA-1 it was 1120 nM (active); in the assay on SKOV3, 1580 nM (active); in the assay on Tov-21-G, 708 nM (active); in the assay with Tov112D, 355 nM (active).
As to `COc1cc(C)[nH]c(=O)c1CNC(=O)c1c(C)n([C@H](C)C2CCOCC2)c2ccccc12`, the Potency entry with Hek293T, in the assay on JEG-3, in the assay with OV90, in the assay on PA-1, in the assay with Tov-21-G and in the assay on Tov112D was “inactive” throughout.
In the case of `Cc1cccc(NC(=O)N[C@@H]2N=C(c3ccccc3)c3ccccc3N(C)C2=O)c1`, the Potency entry in the assay on Hek293T, in the assay on JEG-3, with OV90, in the assay with PA-1, in the assay on Tov-21-G and in the assay on Tov112D was “inactive” in each case.
Turning to `C[CH2][Hg][S]c1ccccc1C(=O)O`, the Potency was 35500 nM (active) with Tov-21-G and 1.58 µM (active) in the assay on astro.
Regarding `COC1CC(OC2CCC3(C=O)C(CCC4C3CCC3(C)C(C5=CC(=O)OC5)CCC43O)C2)OC(C)C1OC1OC(CO)C(O)C(O)C1O` (configuration not stated), the Potency with Hek293T was 398 nM (active); with OV90, 0.891 µM (active); in the assay on PA-1, 501 nM (active); in the assay with SKOV3, 355 nM (active); with Tov-21-G it was 199 nM (active); in the assay on Tov112D it was 100 nM (active).
`CC(C)[C@@]1(NC(=O)[C@@H]2C[C@@H]3c4cccc5[nH]cc(c45)C[C@H]3N(C)C2)O[C@@]2(O)[C@@H]3CCCN3C(=O)[C@H](Cc3ccccc3)N2C1=O`: the activity, negative = cell killing in assay [1] (setting [6]) is 9.68%. The Potency in assay [1] was 3.16 µM (active).
For the compound `COc1ccccc1CN[C@H]1C2CCN(CC2)[C@H]1C(c1ccccc1)c1ccccc1`, the Potency result in the assay with Hek293T, in the assay with JEG-3, in the assay with PA-1, with SKOV3, in the assay with Tov-21-G and with Tov112D was “inactive” in each case.
Turning to `C=C[C@H]1CN2CC[C@H]1C[C@@H]2[C@@H](O)c1ccnc2ccccc12`, the Potency result in the assay on Hek293T, in the assay on JEG-3, in the assay with OV90, in the assay with PA-1, with SKOV3 and with Tov-21-G was “inactive” in each case. Also, the Potency entry in the assay with Tov112D and in the assay with astro was “inactive” each time. The activity, negative = cell killing was -7.16% in assay [1] (setting [4]), -9.4% in assay [1] (setting [5]) and 15.7% in assay [1] (setting [6]). In addition, in [1], the Potency is 17.8 µM (active).
With `O=C(O)c1ccnc2cc(C(OCCN3CCCCC3)c3ccccc3Cl)[nH]c12` (configuration not stated), the Potency entry in the assay with Hek293T, with JEG-3, in the assay with OV90, with PA-1, in the assay with Tov-21-G and in the assay with Tov112D was “inactive” throughout.
Consider `Cc1c(Cl)cccc1S(=O)(=O)Nc1nc(CC(=O)N2CCN(C)CC2)cs1`, for which the Potency result with Hek293T, with JEG-3, in the assay with OV90, in the assay with PA-1, in the assay on Tov-21-G and in the assay on Tov112D was “inactive” in each case.
With `CO[C@H]1[C@H](O)[C@H](O[C@H]2CC[C@]3(C)C4CC[C@]5(C)[C@H](C6=CC(=O)OC6)CC[C@]5(O)C4CC[C@@H]3C2)O[C@@H](C)[C@@H]1O` (some centres not stated), the Potency in the assay with Hek293T is 89.1 nM (active); in the assay on JEG-3 it was 178 nM (active); with OV90, 0.282 µM (active); with PA-1 it was 89.1 nM (active); in the assay on Tov-21-G, 31.6 nM (active).
Regarding `CCOc1ccccc1-n1c(C(C)N2CCN(C(=O)COc3ccc(Cl)cc3)CC2)nc2ccccc2c1=O` (configuration not stated), the Potency result in the assay on OV90, with PA-1 and in the assay with SKOV3 was “inactive” each time. For the same compound, the Potency in the assay on Tov-21-G is 6310 nM (active).
`COC1=CC(=O)O[C@@H](/C=C/c2ccccc2)C1`: the Potency entry in the assay on Hek293T, in the assay with JEG-3, with PA-1, with SKOV3, in the assay on Tov-21-G and in the assay with Tov112D was “inactive” each time. For the same compound, the outcome in assay [3] was inactive.
In the case of `CN1CCC[C@@H]1Cc1c[nH]c2ccc(Nc3ncccc3[N+](=O)[O-])cc12`, the Potency entry with JEG-3, in the assay on OV90, in the assay with PA-1, in the assay on SKOV3, in the assay on Tov-21-G and in the assay on Tov112D was “inactive” throughout.
Take `COC1CC(OC2CCC3(C)C(CCC4C3CCC3(C)C(C5=CC(=O)OC5)C(OC(C)=O)CC43O)C2)OC(C)C1OC1OC(CO)C(O)C(O)C1O` (configuration not stated): the Potency was 3160 nM (active) in the assay with Hek293T, 1260 nM (active) in the assay on Tov-21-G and 891 nM (active) in the assay with Tov112D.
With `COC1C(O)C(C)OC(OC2C(CO)O[C@@H](O[C@@H]3CC4CCC5C(CC[C@]6(C)[C@@H](C7=CC(=O)OC7)CC[C@]56O)[C@@]4(C)[C@H](O)C3)C(O)C2O)C1O` (some centres not stated), the Potency with Hek293T is 2820 nM (active); in the assay with OV90, 4.47 µM (active); in the assay with PA-1, 2820 nM (active); with SKOV3, 2820 nM (active); in the assay on Tov-21-G it was 1000 nM (active); with Tov112D, 501 nM (active).
In the case of `Cc1cc(C(=O)CN2CCCC2)c(C)n1-c1ccc(F)cc1`, the Potency result in the assay with Hek293T, with JEG-3, in the assay on OV90, in the assay with PA-1, in the assay on Tov-21-G and with Tov112D was “inactive” each time.
